The source made the active and inactive calls. Unless noted, the rule behind the calls is not given here.
Experiments:
[1] = anti-His antibody binders, primary screen, artefact control for SMM control protein annotation, biochemical, small-molecule microarray, 635 nm fluorescence (AID 1128); details: anti-His Alexa647 antibody binding, higher = more signal;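 note: score merges feature fluorescence with signal-to-noise for each printed compound spot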
[2] = test system: Human papillomavirus type 1a E7 protein (residues 1-88); test: HPV1a E7 small-molecule binders, primary screen, biochemical, small-molecule microarray, residues 1-88, 635 nm (AID 1129); details: small-molecule microarray binding, fluorescence 635 nm; higher = more signal
[3] = target: Focal adhesion kinase 1 (Homo sapiens) (UniProt Q05397); test: small-molecule microarray binders of FAK, primary screen, biochemical, 635/667 nm fluorescence, BSA, DTT (AID 1130); details: PTK2 binding, 635 nm fluorescence, higher = more signal;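 note: composite of spot emission at 667 nm and signal to noise over triplicate slides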
Sequence of Focal adhesion kinase 1 (Homo sapiens) (Q05397 whole entry, looked up): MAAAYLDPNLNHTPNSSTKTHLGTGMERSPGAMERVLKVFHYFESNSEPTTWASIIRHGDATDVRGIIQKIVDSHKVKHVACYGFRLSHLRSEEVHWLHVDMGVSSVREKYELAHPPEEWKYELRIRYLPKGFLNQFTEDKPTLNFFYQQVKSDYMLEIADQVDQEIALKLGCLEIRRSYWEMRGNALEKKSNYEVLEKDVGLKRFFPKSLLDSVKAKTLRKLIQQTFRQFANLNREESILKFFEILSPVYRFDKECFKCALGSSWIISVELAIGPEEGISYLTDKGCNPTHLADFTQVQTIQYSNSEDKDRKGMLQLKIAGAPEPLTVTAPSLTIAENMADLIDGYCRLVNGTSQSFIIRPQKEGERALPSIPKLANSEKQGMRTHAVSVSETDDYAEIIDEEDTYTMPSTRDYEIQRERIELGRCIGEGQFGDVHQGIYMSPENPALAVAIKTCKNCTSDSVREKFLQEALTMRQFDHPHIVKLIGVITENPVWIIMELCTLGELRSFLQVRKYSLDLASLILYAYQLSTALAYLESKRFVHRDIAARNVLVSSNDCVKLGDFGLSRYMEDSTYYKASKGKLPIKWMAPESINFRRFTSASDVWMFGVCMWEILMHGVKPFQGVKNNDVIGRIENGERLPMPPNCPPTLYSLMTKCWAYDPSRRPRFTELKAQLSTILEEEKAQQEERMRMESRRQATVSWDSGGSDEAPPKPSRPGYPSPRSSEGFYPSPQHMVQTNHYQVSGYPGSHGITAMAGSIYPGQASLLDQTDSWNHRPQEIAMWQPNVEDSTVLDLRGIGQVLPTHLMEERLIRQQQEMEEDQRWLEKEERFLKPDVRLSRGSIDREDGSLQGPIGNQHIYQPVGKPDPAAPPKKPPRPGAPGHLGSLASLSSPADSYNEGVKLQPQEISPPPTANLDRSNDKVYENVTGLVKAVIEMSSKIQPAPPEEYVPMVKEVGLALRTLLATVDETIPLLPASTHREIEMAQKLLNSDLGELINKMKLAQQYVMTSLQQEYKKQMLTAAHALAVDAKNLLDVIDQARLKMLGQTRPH

[4] = test system: Fibrinogen (Alexa647-labelled); test: fibrinogen binders on compound microarrays, profiling panel, artefact control for SMM control-protein annotation, biochemical, small-molecule microarray, 635/667 nm fluorescence (AID 1131); details: fibrinogen-A647 binding fluorescence, higher = more signal;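 note: z-score merges 667 nm fluorescence with per-spot signal-to-noise over triplicate slides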
[5] = target: Follistatin (Homo sapiens) (UniProt P19883); test: follistatin binders on small-molecule microarrays, primary screen, biochemical, small-molecule microarray, 635/667 nm fluorescence (AID 1132); details: FST binding, 635 nm fluorescence, higher = more signal
Sequence of Follistatin (Homo sapiens) (P19883 whole entry, looked up): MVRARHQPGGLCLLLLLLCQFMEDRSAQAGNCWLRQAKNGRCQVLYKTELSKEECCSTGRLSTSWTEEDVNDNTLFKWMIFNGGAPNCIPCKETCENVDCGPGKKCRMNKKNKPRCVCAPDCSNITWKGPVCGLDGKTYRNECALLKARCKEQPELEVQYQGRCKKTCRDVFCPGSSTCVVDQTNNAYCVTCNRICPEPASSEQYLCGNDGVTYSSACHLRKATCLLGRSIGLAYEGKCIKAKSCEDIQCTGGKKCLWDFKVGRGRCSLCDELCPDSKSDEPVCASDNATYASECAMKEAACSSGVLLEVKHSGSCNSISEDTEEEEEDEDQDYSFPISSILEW

[6] = target: Fibroblast growth factor 2 (Homo sapiens) (UniProt P09038); test: FGF2 binders on small-molecule microarrays, primary screen, biochemical, small-molecule microarray, 635/667 nm fluorescence (AID 1133); details: small-molecule microarray binding, FGF2, fluorescence 635/667; higher = more signal
Sequence of Fibroblast growth factor 2 (Homo sapiens) (P09038 whole entry, looked up): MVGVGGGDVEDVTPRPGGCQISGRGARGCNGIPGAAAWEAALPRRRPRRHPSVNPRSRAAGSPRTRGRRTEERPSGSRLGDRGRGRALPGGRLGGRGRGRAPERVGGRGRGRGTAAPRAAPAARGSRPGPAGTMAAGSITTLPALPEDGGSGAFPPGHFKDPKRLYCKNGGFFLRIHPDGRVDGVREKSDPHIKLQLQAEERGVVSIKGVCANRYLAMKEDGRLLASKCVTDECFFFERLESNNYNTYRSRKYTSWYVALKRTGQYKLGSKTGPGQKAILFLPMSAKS

[7] = mitochondrial membrane potential change in A549 cells, profiling panel, cell-based, JC-1 fluorescence, basal, 24 h, 100 nL (AID 1138); details: higher = more signal;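 note: A549 lung adenocarcinoma cells under basal conditions with no added stimulus; test concentration not given here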
Lefty1 = Lefty1 binders on small-molecule microarrays, primary screen, biochemical, small-molecule microarray, 635/667 nm fluorescence (AID 1139); details: small-molecule microarray binding, fluorescence 635/667; higher = more signal
[8] = test system: wheat germ agglutinin (Triticum aestivum), Alexa647-labelled; test: wheat germ agglutinin binders on compound microarrays, profiling panel, artefact control for SMM control-protein annotation, biochemical, small-molecule microarray, 635/667 nm fluorescence (AID 1140); details: WGA-A647 binding, 635 nm fluorescence, higher = more signal;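 note: score merges 667 nm feature emission with signal to noise over triplicate slides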
[9] = target: Luciferin 4-monooxygenase (Photinus pyralis) (UniProt P08659); test: firefly luciferase enzyme inhibitors, primary screen, biochemical, luminescence, purified enzyme, 2006 set (AID 1141); details: SteadyGlo luminescence, 30 min, higher = more signal, called active from +8 up or from −8 down;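 note: cell-free assay with purified firefly luciferase at 100 ng per well in PBS; test concentration not given here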
Sequence of Luciferin 4-monooxygenase (Photinus pyralis) (P08659 whole entry, looked up): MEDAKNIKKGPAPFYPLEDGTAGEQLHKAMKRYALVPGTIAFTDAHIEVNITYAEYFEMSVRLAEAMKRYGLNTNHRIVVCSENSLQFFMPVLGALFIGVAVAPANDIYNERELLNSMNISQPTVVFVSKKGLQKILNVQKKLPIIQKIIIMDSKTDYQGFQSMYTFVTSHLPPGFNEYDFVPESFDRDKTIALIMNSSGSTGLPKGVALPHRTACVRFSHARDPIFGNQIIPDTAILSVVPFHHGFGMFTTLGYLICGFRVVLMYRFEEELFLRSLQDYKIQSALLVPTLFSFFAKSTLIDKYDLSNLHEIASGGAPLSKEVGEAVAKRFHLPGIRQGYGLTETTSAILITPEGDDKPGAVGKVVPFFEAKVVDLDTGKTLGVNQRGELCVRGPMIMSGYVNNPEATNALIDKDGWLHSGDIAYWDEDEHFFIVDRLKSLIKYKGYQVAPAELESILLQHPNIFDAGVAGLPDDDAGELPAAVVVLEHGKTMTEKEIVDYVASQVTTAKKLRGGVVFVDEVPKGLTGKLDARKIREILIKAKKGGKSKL

[10] = test system: Wnt5a (protein binding on small-molecule microarray); test: Wnt5a binders on small-molecule microarray, primary screen, biophysical, 635/667 nm fluorescence (AID 1142); details: 635 nm fluorescence, higher = more signal;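 note: fluorescence read at 667 nm with signal to noise per printed feature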
[11] = cell viability in Huh7 cells, primary screen, cytotoxicity control for HCV replication inhibitor project, CellTiter-Glo luminescence, basal, 48 h (AID 1143); details: Huh7 HCV replicon, higher = more signal, called active from +8 up or from −8 down;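 note: Huh7 hepatoma cells carrying a hepatitis C replication reporter with no stimulus; test concentration not given here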
[12] = P. aeruginosa biofilm formation inhibitors, primary screen, PAO1 strain, BacTiter-Glo luminescence, LB-PBS (AID 1144); details: 12 h, higher = more signal
[13] = CREB reporter modulators without forskolin, primary screen, cell-based, PC12, CRE-LacZ reporter, unstimulated (AID 1145); details: no forskolin, luminescence, 4.5 h, higher = more signal, called active from +8 up or from −8 down
[14] = CREB reporter modulators under forskolin, primary screen, cell-based, PC12, CRE-LacZ reporter, forskolin-stimulated (AID 1146); details: luminescence, 4.5 h, higher = more signal, called active from +8 up or from −8 down;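 note: PC12 cells with 6xCRE LacZ reporter stimulated by forskolin 10 µM; beta-galactosidase reporter signal reflecting CREB driven transcription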
[15] = target: Streptavidin (Streptomyces avidinii) (UniProt P22629); test: streptavidin binders on small-molecule microarray, primary screen, artefact control for SMM compound annotation, biophysical, 635/667 nm fluorescence (AID 1147); details: streptavidin binding, higher = more signal;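 note: signal reflects streptavidin binding to arrayed compounds as a control protein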
Sequence of Streptavidin (Streptomyces avidinii) (P22629 whole entry, looked up): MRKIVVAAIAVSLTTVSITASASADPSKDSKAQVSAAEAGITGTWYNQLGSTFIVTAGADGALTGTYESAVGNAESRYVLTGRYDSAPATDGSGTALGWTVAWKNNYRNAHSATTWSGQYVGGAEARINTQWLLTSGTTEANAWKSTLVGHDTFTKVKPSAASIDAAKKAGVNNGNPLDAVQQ

[16] = small-molecule binders of probe aInhba, primary screen, biochemical, small-molecule microarray, 635/667 nm fluorescence (AID 1148); details: higher = more signal;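 note: score merges 667nm spot fluorescence with signal-to-noise for antibody binding to printed compounds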
Torsin-1A (Homo sapiens) [17] = target: Torsin-1A (Homo sapiens) (UniProt O14656); test: torsin A binders from cell lysate, primary screen, small-molecule microarray, wild-type, 635/667 nm (AID 1149); details: COS7 hTOR1A-WT lysate, 635 nm fluorescence, higher = more signal
Sequence of Torsin-1A (Homo sapiens) (O14656 whole entry, looked up): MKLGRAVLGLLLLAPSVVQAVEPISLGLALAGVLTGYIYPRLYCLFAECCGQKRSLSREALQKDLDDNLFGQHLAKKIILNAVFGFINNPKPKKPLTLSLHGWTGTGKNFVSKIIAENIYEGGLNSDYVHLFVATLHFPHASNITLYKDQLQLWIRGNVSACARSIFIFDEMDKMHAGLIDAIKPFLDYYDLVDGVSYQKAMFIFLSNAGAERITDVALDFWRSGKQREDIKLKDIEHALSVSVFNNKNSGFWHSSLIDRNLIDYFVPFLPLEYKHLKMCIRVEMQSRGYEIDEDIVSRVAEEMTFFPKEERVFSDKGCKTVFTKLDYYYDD

Torsin-1A (Homo sapiens) [18] = target: Torsin-1A (Homo sapiens) (UniProt O14656); test: small-molecule binders of mutant TOR1A in lysate, primary screen, cell lysate, small-molecule microarray, COS7 lysate, 635/667 nm fluorescence (AID 1150); details: COS7 hTOR1A mutant lysate, 635 nm fluorescence, higher = more signal;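 note: score pools 667 nm emission and signal to noise measuring lysate protein binding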
[19] = test system: Sonic hedgehog protein (Shh); test: small-molecule binders of Shh protein, primary screen, biochemical, small-molecule microarray, 635/667 nm fluorescence (AID 1151); details: small-molecule microarray binding, 635 nm fluorescence; higher = more signal;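 note: Shh protein binding to compounds spotted on small-molecule microarray slides; score combines spot fluorescence intensity with signal-to-noise across triplicate slides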

Row | Compound | composite z-score [1] | composite z-score [2] | composite z-score [3] | composite z-score [4] | composite z-score [5] | composite z-score [6] | z-score [7] | composite z-score (Lefty1) | composite z-score [8] | z-score [9] | composite z-score [10] | z-score [11] | z-score [12] | z-score [13] | z-score [14] | composite z-score [15] | composite z-score [16] | composite z-score (Torsin-1A (Homo sapiens) [17]) | composite z-score (Torsin-1A (Homo sapiens) [18]) | composite z-score [19]
1 | C=CCN1Cc2ccccc2[C@H]2OC(c3ccc(OCCCO)cc3)=N[C@@]2(CC=C)C1=O | 2.47 | 1.23 | 1.12 | 0.59 | 1.54 | 1.87 | 1.33 | 0.834 | 0.619 | -0.107 (inactive) | 1.07 | -3.16 (inactive) | -0.746 (inactive) | 0.0594 (inactive) | -1.58 (inactive) | 0.998 | 0.268 | 1.08 | 0.475 | 1.91
2 | COC(=O)[C@@]1(Cc2ccc(OC)cc2)[C@H]2c3cc(C(=O)N(C)C)n(C[C@H](O)CO)c3C[C@H]2CN1C(=O)c1ccccc1 | 0.396 | 1.2 | 1.17 | 0.904 | 0.291 | -1.16 | 0.193 | -0.908 | 1.34 | 0.543 (inactive) | 0.533 | -2.58 (inactive) | -0.0273 (inactive) | 0.39 (inactive) | 1.33 (inactive) | 1.41 | 0.116 | 0.219 | 1.16 | -0.753
3 | CCCCC(O)C1C=CC2C(=O)N(c3ccccc3)C(=O)C2N1Nc1ccc(C(C)C)cc1 (stereo not given) | 0.236 | 1.22 | 0.536 | 1.01 | 0.967 | -0.138 | -0.142 | 0.451 | 0.394 | -1.46 (inactive) | 0.261 | -0.714 (inactive) | -0.905 (inactive) | 1.38 (inactive) | 0.232 (inactive) | 0.486 | 0.341 | -0.149 | 0.214 | -0.207
4 | CC(C)N1CC=CC23O[C@@H]4C=CCOC(=O)[C@@H]4[C@H]2C(=O)N(CCCO)[C@@H]3C1=O (stereo not given in full) | 1.59 | 0.672 | 1.01 | -1.14 | -0.0511 | -0.849 | -0.384 | -0.133 | -0.17 | -3.85 (inactive) | -0.26 | -5.24 (inactive) | -2.47 (inactive) | -1.31 (inactive) | -0.931 (inactive) | -0.941 | -0.182 | 1.12 | 0.874 | -0.182
5 | COC(=O)[C@H](Cc1ccccc1)N1CC(/C=C/C2CC2)=C[C@H]1[C@H](O)Cc1ccccc1 | -0.0173 | 0.921 | 0.437 | 0.667 | 0.582 | 0.526 | -0.267 | 0.545 | 0.958 | -0.807 (inactive) | -0.0412 | -2.83 (inactive) | 0.954 (inactive) | 2.1 (inactive) | 18.9 (active) | 0.626 | -0.0523 | 0.211 | 0.188 | 0.593

From PubChem BioAssay
